Assay results as given in PubChem BioAssay AID1159580 (chemical genetic matrix, 2015).
“And” between values parts separate entries of the source, which are not always exact repeats. Equal values may be shown once. About 2,000 (36%) of roughly 5,500 compounds were called active. Not shown: some 18% with an inconclusive outcome. No stated cut-off is given here; in the data, active means normalized growth mostly below about 0.91 (no sharp cut-off); inconclusive means no clear call, values can overlap the other calls; inactive means mostly above about 0.92. The list shows a part of the results.

Experiment: chemical genetic growth profiling, strain panel (AID 1159580);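 further: tested at 20 µM; growth read once vehicle control cultures reached saturation at 30 °C; 1 = growth at the plate median or of vehicle wells; lower values mean less growth of the strain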
Details: S. cerevisiae deletion strains, growth OD

Measured: normalized growth

CC1COc2c(N3CCN(C)CC3)c(F)cc3c(=O)c(C(=O)O)cn1c23 (stereo not drawn)
inactive: locus YAL013W, strain DEP1, hits give low values 0.993 | locus YAL021C, strain ccr4, hits give low values 0.99 | locus YAL026C, strain drs2, hits give low values 0.987 | locus YAL030W, strain snc1, hits give low values 0.988 | locus YAL040C, strain CLN3, hits give low values 1.03 | locus YBL061C, strain skt5, hits give low values 0.983 | locus YBR009C, strain hhf1, hits give low values 1 | locus YBR021W, strain FUR4, hits give low values 1.01 | locus YBR023C, strain chs3, hits give low values 0.98 | locus YBR171W, strain sec66, hits give low values 0.964 | locus YBR229C, strain ROT2, hits give low values 1.01 | locus YBR231C, strain swc5, hits give low values 0.991 | locus YBR279W, strain paf1, hits give low values 0.992 | locus YCL011C, strain gbp2, hits give low values 0.98 | locus YCL016C, strain dcc1, hits give low values 0.985 | locus YCL029C, strain bik1, hits give low values 1.01 | locus YCL061C, strain MRC1 (second series), hits give low values 1 | locus YCL061C, strain MRC1, hits give low values 0.982 | locus YCL069W, strain vba3, hits give low values 0.99 | locus YCR088W, strain abp1, hits give low values 0.986 | locus YDL005C, strain med2, hits give low values 0.974 | locus YDL035C, strain GPR1, hits give low values 1.03 | locus YDL040C, strain nat1, hits give low values 0.988 | locus YDL074C, strain BRE1, hits give low values 1.02 | locus YDL101C, strain DUN1, hits give low values 1.01 | locus YDL134C, strain PPH21, hits give low values 1.01 | locus YDL185W, strain tfp1, hits give low values 1.05 | locus YDL192W, strain arf1, hits give low values 1.01 | locus YDR001C, strain nth1, hits give low values 0.982 | locus YDR069C, strain doa4, hits give low values 1.01 | locus YDR101C, strain arx1, hits give low values 1 | locus YDR137W, strain rgp1, hits give low values 0.954 | locus YDR159W, strain sac3, hits give low values 1.01 | locus YDR162C, strain NBP2, hits give low values 1.01 | locus YDR195W, strain ref2 0.996 | locus YDR297W, strain sur2, hits give low values 0.985 | locus YDR318W, strain mcm21, hits give low values 1.01 | locus YDR334W, strain swr1, hits give low values 0.975 | locus YDR335W, strain msn5, hits give low values 0.997 | locus YDR363W, strain ESC2, hits give low values 1.01 | locus YDR388W, hits give low values 1.01 | locus YDR392W, strain spt3, hits give low values 0.903 | locus YDR502C, strain sam2, hits give low values 1.01 | locus YEL003W, strain gim4, hits give low values 1 | locus YEL037C, strain rad23, hits give low values 0.979 | locus YEL061C, strain CIN8 (second series), hits give low values 0.985 | locus YEL061C, strain CIN8, hits give low values 1.01 | locus YER002W, strain NOP16, hits give low values 0.981 | locus YER015W, strain faa2, hits give low values 0.99 | locus YER016W, strain bim1, hits give low values 1.01 | locus YER110C, hits give low values 1.02 | locus YER111C, strain swi4, hits give low values 0.983 | locus YER155C, strain BEM2 (second series), hits give low values 0.978 | locus YER155C, strain BEM2, hits give low values 1.01 | locus YER167W, strain BCK2, hits give low values 1.01 | locus YFR010W, strain ubp6, hits give low values 0.978 | locus YGL078C, strain dbp3, hits give low values 1.01 | locus YGL086W, strain mad1, hits give low values 1 | locus YGL167C, strain pmr1, hits give low values 0.985 | locus YGL173C, strain kem1, hits give low values 0.975 | locus YGL227W, strain vid30, hits give low values 0.991 | locus YGL240W, strain doc1, hits give low values 0.996 | locus YGL248W, strain PDE1, hits give low values 1 | locus YGL253W, strain hxk2, hits give low values 0.995 | locus YGR135W, strain pre9, hits give low values 1.01 | locus YGR229C, strain SMI1, hits give low values 1.03 | locus YGR252W, strain gcn5, hits give low values 1.01 | locus YHR013C, strain ard1, hits give low values 0.961 | locus YHR027C, strain rpn1, hits give low values 0.986 | locus YHR030C, strain SLT2, hits give low values 1.01 and 0.988 | locus YHR079C, strain IRE1 (second series), hits give low values 1.01 | locus YHR079C, strain IRE1, hits give low values 0.988 | locus YHR094C, strain hxt1, hits give low values 1.02 | locus YHR129C, strain ARP1, hits give low values 1 | locus YHR142W, strain chs7, hits give low values 0.956 | locus YHR200W, strain rpn10, hits give low values 1.01 | locus YIL066C, strain RNR3, hits give low values 1.01 | locus YIL073C, strain SPO22, hits give low values 1.1 | locus YIL125W, strain kgd1, hits give low values 1.01 | locus YIR030C, strain dcg1, hits give low values 1.01 | locus YJL092W, strain hpr5, hits give low values 0.983 | locus YJL095W, strain BCK1 (second series), hits give low values 0.993 | locus YJL095W, strain BCK1, hits give low values 1 and 0.976 | locus YJL115W, strain asf1, hits give low values 0.971 | locus YJL129C, strain trk1, hits give low values 0.987 | locus YJL134W, strain LCB3, hits give low values 1.01 | locus YJL154C, strain vps35, hits give low values 0.982 | locus YJL164C, strain tpk1, hits give low values 0.987 | locus YJL166W, strain qcr8, hits give low values 0.969 | locus YJL168C, strain set2, hits give low values 1.01 | locus YJL187C, strain SWE1 (second series), hits give low values 1 | locus YJL187C, strain SWE1, hits give low values 0.987 | locus YJR043C, strain POL32, hits give low values 1.02
